{"source": "PubChem BioAssay AID1259324", "about": "(C. David Weaver Laboratory, Vanderbilt University, 2017)", "note": "Hit rate of the full screen: of about 34,000 compounds, fewer than 10 were called active.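 How the source made its calls: active means primary screen hit, no activity in plain HEK293 cells, and in GIRK2-only cells above 5% efficacy rising with concentration; inactive means the rest, including fluorescent compounds.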 Only a sample is shown.", "data": [{"target": "G protein-activated inward rectifier potassium channel 2 (Homo sapiens) (UniProt P48051)", "sequence (P48051 whole entry, looked up)": "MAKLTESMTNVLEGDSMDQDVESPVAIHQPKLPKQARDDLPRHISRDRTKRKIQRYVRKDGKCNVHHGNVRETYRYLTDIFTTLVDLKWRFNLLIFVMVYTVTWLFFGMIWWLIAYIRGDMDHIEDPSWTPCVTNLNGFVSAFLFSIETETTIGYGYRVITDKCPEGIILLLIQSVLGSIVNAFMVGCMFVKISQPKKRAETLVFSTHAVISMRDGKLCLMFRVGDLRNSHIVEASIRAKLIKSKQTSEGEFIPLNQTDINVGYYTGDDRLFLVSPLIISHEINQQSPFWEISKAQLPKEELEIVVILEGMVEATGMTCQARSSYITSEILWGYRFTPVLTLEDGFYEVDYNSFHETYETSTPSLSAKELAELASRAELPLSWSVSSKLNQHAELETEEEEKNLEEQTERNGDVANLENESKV", "assay": "GIRK2 activation atop partial GPCR stimulation – cell-based, HEK293, thallium flux, summary (AID 1259324)", "conditions": "HEK293 GIRK2/NPY4 cells, thallium flux fluorescence", "values": [{"smiles": "Cc1cc(-c2nnc(NC(=O)c3ccc(S(=O)(=O)N4CCCC4)cc3)o2)n(C)n1", "outcome": "inactive"}, {"smiles": "COC(=O)c1ccc(OC)cc1CN1C(=O)N(c2cc(F)ccc2F)S(=O)(=O)c2ccccc21", "outcome": "inactive"}, {"smiles": "Cc1ccc(Nc2ccc(NC(=O)c3ccc(Br)o3)cc2)nn1", "outcome": "inactive"}, {"smiles": "Cc1csc(NC(=O)CSc2nc(=O)n(N3CCN(C)CC3)c3c2CCC3)n1", "outcome": "inactive"}, {"smiles": "Cc1nnc(CNC(=O)C(C)n2nnc3ccccc3c2=O)o1", "note": "(configuration not stated)", "outcome": "inactive"}, {"smiles": "O=C(NCCN1CCOCC1)C(=O)NCC(F)(F)F", "outcome": "inactive"}, {"smiles": "CC(=O)N1CCN(S(=O)(=O)c2ccc(C(=O)NCc3cccnc3)cc2)CC1", "outcome": "inactive"}, {"smiles": "COc1cc(C(=O)Nc2ccc3c(c2)N(C(=O)C2CC2)CCC3)cc(OC)c1OC", "outcome": "inactive"}, {"smiles": "CC(Sc1ccnc2c1c(=O)n(C)c(=O)n2C)C(=O)O", "note": "(configuration not stated)", "outcome": "inactive"}, {"smiles": "Cn1nc(NC(=O)C(C)(C)Oc2ccc(Cl)cc2)c2c1NC(=O)CC2c1ccco1", "note": "(configuration not stated)", "outcome": "inactive"}, {"smiles": "CS(=O)(=O)c1ccc(NC(=O)c2ccc(Cl)c(S(=O)(=O)N3CCOCC3)c2)cc1", "outcome": "inactive"}, {"smiles": "CCOC(=O)Nc1nc(CC(=O)Nc2ccc(OC)cc2)cs1", "outcome": "inactive"}, {"smiles": "O=C(NCc1ccc(Cl)cc1)C(=O)NCC1CCN(C(=O)c2cccnc2)CC1", "outcome": "inactive"}, {"smiles": "Cc1cc(S(=O)(=O)NCC(O)c2ccc(C(F)(F)F)cc2)ccc1F", "note": "(configuration not stated)", "outcome": "inactive"}, {"smiles": "Cc1ccc(Oc2ccc(N(C)C(=O)c3cccc(F)c3)cc2)nn1", "outcome": "inactive"}, {"smiles": "CCOc1ccc(-c2cc(=O)n(CCCC(=O)Nc3cc(C)ns3)cn2)cc1", "outcome": "inactive"}, {"smiles": "Cc1noc(C)c1S(=O)(=O)N1CCN(Cc2nc(-c3ccco3)cs2)CC1", "outcome": "inactive"}, {"smiles": "CC1CCN(c2oc(-c3ccc(S(=O)(=O)N(C)Cc4ccccc4)cc3)nc2C#N)CC1", "outcome": "inactive"}, {"smiles": "O=C(NCC1CCN(S(=O)(=O)C2CC2)CC1)c1ccccn1", "outcome": "inactive"}, {"smiles": "CCOC(=O)C(CC)Sc1ccnc2c1c(=O)n(C)c(=O)n2C", "note": "(configuration not stated)", "outcome": "inactive"}, {"smiles": "CN1CCN(C(CNC(=O)C(=O)NCc2ccc(Cl)cc2)c2cccn2C)CC1", "note": "(configuration not stated)", "outcome": "inactive"}, {"smiles": "CCN1CCc2nc(-c3ccccc3)n(CC(=O)Nc3cccc(Cl)c3C)c(=O)c2C1", "outcome": "inactive"}, {"smiles": "CC(C)C(=O)N1CCCc2ccc(NC(=O)C(=O)NCCCc3ccccc3)cc21", "outcome": "inactive"}, {"smiles": "CCOc1ccc(NS(=O)(=O)c2cccc(OC)c2)cc1", "outcome": "inactive"}, {"smiles": "COc1cc(S(=O)(=O)N2CCN(CCO)CC2)ccc1Cl", "outcome": "inactive"}, {"smiles": "O=C(N1CCC(c2cccs2)CC1)C1(c2ccc(F)cc2)CC1", "outcome": "inactive"}, {"smiles": "CS(=O)(=O)N1CCN(Cc2nnnn2-c2ccc(F)cc2)CC1", "outcome": "inactive"}, {"smiles": "CCn1c(SCC(=O)N(C)c2ccccc2)nnc1-c1cn(C)nc1OC", "outcome": "inactive"}, {"smiles": "O=C(NCCN1CCC(c2cccs2)CC1)C(=O)Nc1ccc2c(c1)OCO2", "outcome": "inactive"}, {"smiles": "CCCNC(=O)C(=O)Nc1c2c(nn1C(C)(C)C)CSC2", "outcome": "inactive"}, {"smiles": "O=C(Nc1ccc(Cl)cc1)N1CCC2(CC1)NC(=O)N(CCOc1ccccc1)C2=O", "outcome": "inactive"}, {"smiles": "O=C(CCn1ccc(=O)[nH]c1=O)N1CCN(c2ccc(-c3ccccn3)nn2)CC1", "outcome": "inactive"}, {"smiles": "Cn1cnc2cc(OC(=O)c3ccc(=O)[nH]n3)ccc21", "outcome": "inactive"}, {"smiles": "O=C(Cc1ccc2c(c1)OCO2)Nc1nnc(-c2ccc(Br)s2)o1", "outcome": "inactive"}, {"smiles": "CC1(C)Cc2cccc(OCCCS(=O)(=O)N3CCCCC3)c2O1", "outcome": "inactive"}, {"smiles": "O=C(Cn1cnc(-c2cccs2)cc1=O)NCCOc1ccc(F)cc1", "outcome": "inactive"}, {"smiles": "COC(=O)c1ccc(-c2csc(NC(=O)CS(=O)(=O)Cc3ccccc3)n2)cc1", "outcome": "inactive"}, {"smiles": "Cc1cccc(C(=O)Nc2cc(-c3ccco3)nn2-c2nc(C)cc(=O)[nH]2)c1", "outcome": "inactive"}, {"smiles": "CON(C)C(=O)C1CN(C(=O)c2cccs2)C1", "outcome": "inactive"}, {"smiles": "COc1cn(CC(=O)Nc2ccc3c(c2)OCO3)c(CSc2ncccn2)cc1=O", "outcome": "inactive"}, {"smiles": "CCOC(=O)C1CCN(C(=O)c2csc(Nc3ccccc3)n2)CC1", "outcome": "inactive"}, {"smiles": "COc1ccc(CC(=O)NCCOc2ccc(F)cc2)cc1OC", "outcome": "inactive"}, {"smiles": "CCOc1ccc2nc(NC(=O)c3ccc(S(=O)(=O)N(C)C)o3)sc2c1", "outcome": "inactive"}, {"smiles": "O=c1[nH]c(SCc2nc(-c3cccc(C(F)(F)F)c3)no2)nc2ccsc12", "outcome": "inactive"}, {"smiles": "COc1cc(N2CCN(S(C)(=O)=O)CC2)nc(OC)n1", "outcome": "inactive"}, {"smiles": "CCC(CO)NC(=O)C(=O)Nc1c2c(nn1-c1ccccc1)CS(=O)(=O)C2", "note": "(configuration not stated)", "outcome": "inactive"}, {"smiles": "CN1CCN(C(CNS(=O)(=O)c2ccc(C(C)(C)C)cc2)c2cccn2C)CC1", "note": "(configuration not stated)", "outcome": "inactive"}, {"smiles": "COc1cccc(-n2nnnc2SCC(=O)Nc2ccccc2Cl)c1", "outcome": "inactive"}, {"smiles": "COc1ccc(Cc2nnc(Nc3cc(C)ccc3C)[nH]c2=O)cc1", "outcome": "inactive"}, {"smiles": "Cc1cc(=O)n(CC(=O)Nc2ccncc2)cn1", "outcome": "inactive"}, {"smiles": "CCCCOc1ccc(C(=O)Nc2ccc3c(c2)CCC(=O)N3CCC)cc1", "outcome": "inactive"}, {"smiles": "COc1cccc(C(=O)NCC2COC3(CCCCC3)O2)c1OC", "note": "(configuration not stated)", "outcome": "inactive"}]}]}
